Active and inactive are the calls of the source.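 How the source made its calls, unless noted: active means compounds lowering colon cancer cell viability after pretreatment blocking the GSK3B kinase; inactive means the rest.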
Columns and labels:
[1] = Wnt pathway potentiators raising nuclear beta-catenin – imaging, WNT3A-conditioned medium, mouse C2C12, NPC library, primary screen (AID 1117326; in the data active means nuclear beta-catenin stimulation mostly above about 4.2%, no sharp cut-off; inactive means mostly below about 10%; further: reference of the scale not given here); details: stronger effect = higher value
[2] = stimulators of insulin release from INS-1E, primary screen, cell-based, 5 mM glucose, NPC library (AID 1117329;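 active means compound raises insulin release from rat beta cells at 5 mM glucose, no numeric limit stated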; further: reference of the scale not given here); details: rat INS-1E insulin secretion, at 10 µM, stronger effect = higher value
[3] = growth inhibition of GSK3B-pretreated HCT116 cells – cell-based, CellTiter-Glo, 0.2 to 20 µM (AID 1117336); details: HCT116 viability after GSK3B inhibitor, at 20 µM, stronger effect = higher value
[4] = inhibition of endothelial tube formation, primary screen, imaging, VEGF stimulated, CD31 staining, tube area, NPC library (AID 1117340;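 active means compound that reduces growth-factor-driven endothelial tube area in a mixed cell culture, no cutoff stated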); details: VEGF-stimulated ADSC/ECFC co-culture, at 10 µM, stronger effect = higher value
[5] = GLP1 release stimulators, primary, NCI-H716, NPC library (AID 1117341;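 active means compound raises GLP1 secretion from the human gut endocrine cells, with no numeric limit stated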; further: reference of the scale not given here); details: NCI-H716 cells, at 10 µM, stronger effect = higher value
[6] = HCT116 colon cancer cell growth inhibition, primary screen, CellTiter-Glo luminescence, NPC library (AID 1117342;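 active means compounds that lower survival of HCT116 colon cancer cells in the luminescence readout, no numeric limit stated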); details: at 20 µM (top of the series)
[7] = reduced SW480 viability measured with CellTiter-Glo, NPC library, primary (AID 1117343;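 active means compounds that lower viability of the colon cancer cells in the luminescence readout, with no numeric limit stated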); details: CellTiter-Glo luminescence; at 20 µM (top of the series)
[8] = NPC library primary testing for decreased DLD-1 cell viability via CellTiter-Glo (AID 1117346;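 active means compounds that lower survival of DLD-1 colon cancer cells in the luminescence readout, no cutoff given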); details: DLD-1 viability, CellTiter-Glo luminescence; at 20 µM (top of the series)

Compound	nuclear beta-catenin stimulation ([1]; at 10 µM)	nuclear beta-catenin stimulation ([1]; stimulation, at 2 µM)	insulin secretion stimulation [2]	viability decrease [3]	tube area decrease [4]	GLP1 secretion stimulation [5]	inhibition of viability [6]	viability decrease (inhibition) [7]	viability decrease (inhibition) [8]
CCOC(=O)c1ncn2c1CN(C)C(=O)c1c(I)cccc1-2	-0.1% (inactive)	-0.1%	0.8% (inactive)	3.6% (inactive)	-12.8% (inactive)	-0.9% (inactive)	11.2% (inactive)	-7.6% (inactive)	-11.3% (inactive)
CC(C)NC(C)C	14.9% (inactive)	5.2%	4.3% (inactive)	-0.3% (inactive)	-6.3% (inactive)	-0.1% (inactive)	1.1% (inactive)	2.1% (inactive)	0.4% (inactive)
N[C@@H](Cc1ccc(Oc2cc(I)c(O)c(I)c2)c(I)c1)C(=O)O	0.6% (inactive)	-0.5%	2.2% (inactive)	48.2% (inactive)	34.7% (inactive)	-3.9% (inactive)	39.6% (inactive)	36.1% (inactive)	-13.1% (inactive)
C[C@]12C[C@@H]3S[C@H]3C[C@@H]1CC[C@H]1[C@H]3CC[C@@H](O)[C@@]3(C)CC[C@@H]12	-1% (inactive)	-0.5%	2.4% (inactive)	-16.6% (inactive)	10.4% (inactive)	-4.2% (inactive)	18.8% (inactive)	17.2% (inactive)	-13.3% (inactive)
C[C@]12CC[C@H]3[C@@H](CCC4=CC(=O)CC[C@@H]43)[C@@H]1CC[C@@H]2OC(=O)CCc1ccco1	2.9% (inactive)	1%	2.5% (inactive)	-67% (inactive)	47.2% (active)	-3.2% (inactive)	23.6% (inactive)	37.2% (inactive)	14.9% (inactive)
CC(Cc1ccccc1)NCc1ccccc1Cl (configuration not stated)	0.1% (inactive)	0%	10.2% (inactive)	26.5% (inactive)	-19.5% (inactive)	2.3% (inactive)	21.9% (inactive)	51.1% (active)	22.6% (inactive)
CCC(C)(C)c1ccc(O)cc1	0.6% (inactive)	-0.2%	-1% (inactive)	-20.2% (inactive)	9.4% (inactive)	6.1% (inactive)	0.6% (inactive)	-13% (inactive)	-2.4% (inactive)
C[N+](C)(C)CCOC(=O)C(O)(c1ccccc1)c1ccccc1	-1.8% (inactive)	-0.5%	1.1% (inactive)	98.1% (active)	-29.2% (inactive)	-2.6% (inactive)	96.5% (active)	98.8% (active)	102% (active)
CCN(Cc1ccc(Cl)nc1)/C(=C/[N+](=O)[O-])NC	-0.1% (inactive)	1.1%	3.5% (inactive)	3.9% (inactive)	-21.3% (inactive)	-4.7% (inactive)	-3.27% (inactive)	13.3% (inactive)	4.5% (inactive)
CCN(CC)CCOC(=O)C(C)(c1ccccc1)c1ccccc1	1.1% (inactive)	0.8%	27.8% (active)	36.8% (inactive)	0.6% (inactive)	8.1% (inactive)	49.8% (inactive)	22.2% (inactive)	17.9% (inactive)
COC(=O)c1cncn1C(C)c1ccccc1 (configuration not stated)	-0.2% (inactive)	0.1%	1% (inactive)	1.8% (inactive)	-14.8% (inactive)	1.6% (inactive)	-8.6% (inactive)	24.4% (inactive)	20.5% (inactive)
CCCOC(=O)Cc1ccc(OCC(=O)N(CC)CC)c(OC)c1	0.4% (inactive)	1.3%	-1.7% (inactive)	0.2% (inactive)	-2.3% (inactive)	-1.8% (inactive)	9.6% (inactive)	8.2% (inactive)	-4.8% (inactive)
C1CN2CCC1CC2	0.4% (inactive)	3.2%	1.5% (inactive)	-7.5% (inactive)	9.8% (inactive)	6.5% (inactive)	4% (inactive)	4.8% (inactive)	3.1% (inactive)
Nc1ccccc1C(=O)O	1.8% (inactive)	1.3%	0.9% (inactive)	-0.1% (inactive)	-2.6% (inactive)	1.1% (inactive)	6.4% (inactive)	11.5% (inactive)	-8.85% (inactive)
CNC(=O)Oc1cccc2ccccc12	7.6% (inactive)	0.4%	1.3% (inactive)	0.5% (inactive)	41.9% (active)	-5.4% (inactive)	5% (inactive)	114% (active)	16.3% (inactive)
CN1CCC(O)(c2ccc(F)cc2)C(C(=O)c2ccc(F)cc2)C1 (configuration not stated)	20.8% (inactive)	1.6%	5% (inactive)	-1.23% (inactive)	18% (inactive)	4.8% (inactive)	4.35% (inactive)	87% (active)	72.8% (active)
Clc1ccccc1N1CCNCC1	0.1% (inactive)	-2.2%	5.2% (inactive)	4.1% (inactive)	-12% (active)	3.6% (inactive)	48.4% (inactive)	19% (inactive)	2% (inactive)

Compound	nuclear beta-catenin stimulation ([1]; at 10 µM)	nuclear beta-catenin stimulation ([1]; stimulation, at 2 µM)	insulin secretion stimulation [2]	viability decrease [3]	tube area decrease [4]	GLP1 secretion stimulation [5]	inhibition of viability [6]	viability decrease (inhibition) [7]	viability decrease (inhibition) [8]
Oc1ccc(Cl)cc1Cc1ccccc1	0.2% (inactive)	0.1%	0.7% (inactive)	38.4% (inactive)	4.6% (inactive)	38% (active)	-2.2% (inactive)	118% (active)	85.4% (active)
Oc1ccccc1-c1ccccc1	0.6% (inactive)	-0.1%	-2.4% (inactive)	-2.35% (inactive)	-3.5% (inactive)	-1.2% (inactive)	-18.2% (inactive)	15.3% (inactive)	8.7% (inactive)
O=c1c(C2CC(c3ccc(-c4ccc(Br)cc4)cc3)Cc3ccccc32)c(O)sc2ccccc12 (configuration not stated)	0% (inactive)	-2.4%	1.05% (inactive)	117% (active)	34.2% (inactive)	4.8% (inactive)	123% (active)	157% (active)	101% (active)
CC(C)=CC1C(C(=O)OCN2C(=O)C3=C(CCCC3)C2=O)C1(C)C (configuration not stated)	2.5% (inactive)	0.7%	-1.8% (inactive)	34.8% (inactive)	16% (inactive)	-0.5% (inactive)	38.2% (inactive)	63% (active)	5% (inactive)
O=C(CCCCl)c1ccc(F)cc1	-0.1% (inactive)	-0.7%	-0.9% (inactive)	-6.5% (inactive)	-3.6% (inactive)	0.1% (inactive)	3.2% (inactive)	-14.9% (inactive)	5.8% (inactive)
CC(Cc1ccc2c(c1)OCO2)NCC(O)c1ccc(O)c(O)c1 (configuration not stated)	2.6% (inactive)	-0.2%	2.9% (inactive)	38.3% (inactive)	21.3% (inactive)	-2% (inactive)	25.8% (inactive)	40.4% (inactive)	14.6% (inactive)
OCCOc1ccccc1	0.5% (inactive)	0.3%	-1.8% (inactive)	-10.3% (inactive)	8.6% (inactive)	3.7% (inactive)	-10.6% (inactive)	24.2% (inactive)	-1.2% (inactive)
CC(Cc1ccccc1)N(C)Cc1ccco1 (configuration not stated)	-0.5% (inactive)	0.7%	2.3% (inactive)	-12.2% (inactive)	25.5% (inactive)	0.1% (inactive)	8.5% (inactive)	4.3% (inactive)	-1.8% (inactive)
CN1C(=O)NC(=O)C(C)(C2=CCCCC2)C1=O (configuration not stated)	1.5% (inactive)	0.7%	-0.5% (inactive)	-11.4% (inactive)	0.1% (inactive)	0.1% (inactive)	-2.4% (inactive)	18.4% (inactive)	-1.75% (inactive)
CCO[C@H]1O[C@@H]2OC3(C)CC[C@H]4[C@H](C)CC[C@@H]([C@H]1C)[C@@]24OO3	6.9% (inactive)	25.2%	2.6% (inactive)	50.5% (active)	34.8% (inactive)	6.1% (inactive)	34.8% (inactive)	37.5% (inactive)	37.1% (inactive)
Cc1ccc([N+](=O)[O-])[c]2c1[O][Hg]2	20.9% (active)	66.9%	87.1% (active)	99.5% (active)	105% (active)	64.6% (active)	100% (active)	134% (active)	103% (active)
CC(C(O)c1ccccc1)N(C)C/C=C/c1ccccc1 (configuration not stated)	3.5% (inactive)	3.1%	2.4% (inactive)	-101% (inactive)	54.6% (active)	-3.2% (inactive)	60.9% (active)	29.4% (inactive)	7.9% (inactive)
C[C@@]12CCCCC[C@@H](Cc3ccc(O)cc31)[C@H]2N	-0.5% (inactive)	0.1%	11.2% (inactive)	-4.1% (inactive)	8.5% (inactive)	-2.3% (inactive)	13.4% (inactive)	6.4% (inactive)	-12.5% (inactive)
CCC(=O)O[C@@H]1C=C2CCC3C(CCC4(C)C3CC[C@@H]4OC(=O)CC)C2CC1 (some centres not stated)	-0.9% (inactive)	1.3%	4.8% (inactive)	7.6% (inactive)	-11.8% (inactive)	-4.4% (inactive)	21.4% (inactive)	13.2% (inactive)	9.9% (inactive)
CCC1(c2ccccc2)C(=O)N(COC)C(=O)N(COC)C1=O	0.6% (inactive)	0.4%	0.35% (inactive)	83.5% (active)	4% (inactive)	1.4% (inactive)	96.3% (active)	89.5% (active)	62.9% (active)
O=c1ccc2cc(O[C@@H]3O[C@H](CO)[C@H](O)[C@H](O)[C@H]3O)c(O)cc2o1	-0.9% (inactive)	-0.5%	5% (inactive)	-6.5% (inactive)	-14.5% (inactive)	-2.1% (inactive)	8.5% (inactive)	13.9% (inactive)	-0.6% (inactive)
